Screening data (PubChem)
This is a sample that favours compounds with a hit; in the whole collection about 3.8% have one here.
VDR inhibitor: inhibitors of human vitamin D receptor | actives 0.93% (n = 400,000) | VDR-SRC2-3 peptide fluorescence polarization, 2 h | AID 504847 | Potency, µM, for the others: max response, negative = inhibition, most hits filed as inhibitors | P11473
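Compounds are added to VDR with labelled SRC2-3 coactivator peptide and held 2 h at room temperature. Inhibition of the VDR–peptide interaction is then read as a change in fluorescence polarization.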
Sfp inh: blocks B. subtilis Sfp PPTase activity; Biochemical Sfp PPTase activity, qHTS; actives 3.5% (n = 310,000); AID 1490; Potency, µM, inactives show largest response in the series, negative = inhibition, actives largely listed as inhibitors;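 further: the enzyme is Sfp with the accession as filed and its product quenches rhodamine fluorescence; 0% = enzyme reaction without inhibitor and -100% = no enzyme wells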
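After 15 min at room temperature with compound, 15 nM Sfp received 5 uM rhodamine-CoA plus 12.5 uM BHQ-2-ybbR (50 mM Hepes pH 7.6, 10 mM MgCl2). Rate came from the fluorescence difference over 30 min, ex 525/em 598 nm.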
TrxR1 substrate: rat thioredoxin reductase 1 substrate activity; purified TrxR1 substrate turnover, NADPH consumption readout; Potency, µM (highest dose often 114 µM), inactives show top-dose activity change, negative = substrate turnover; O89049; actives 0.01% (n = 390,000); further: nearly all actives have a fitted effect of over 50% in size
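Rat TrxR1, dispensed at 90 nM, was prereduced with 400 uM NADPH (final) for 5 min at ~22 deg C, then incubated with compound 15 min before 400 uM selenite. A first-read NADPH fluorescence drop versus no-compound background flagged substrates.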
rTrxR1 inhibitor: blocks rat thioredoxin reductase 1; Potency, µM (top dose mostly 114 µM), for inactives: top-dose activity change, negative = inhibition, most hits filed as inhibitors; recombinant rTrxR1, NADPH fluorescence consumption, selenite substrate; actives 1% (n = 390,000); AID 588453; further: nearly all actives have a fitted effect of over 65% in size
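Rat TrxR1 (90 nM in the dispensed reagent) was pre-reduced with 400 uM NADPH for 5 min at room temperature, then incubated with compound for 15 min. After 400 uM selenite was added, NADPH fluorescence (Ex 340/Em 450 nm) was followed for 8 min.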
GLS inh: blocks human kidney-isoform glutaminase activity. AID 624170. Potency, µM (series often up to 45.5 µM), for inactives: at the top dose activity change, negative = inhibition, actives largely listed as inhibitors. O94925. GLS enzymatic activity, qHTS titration. actives 0.21% (n = 410,000)
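Compounds were pin-transferred onto hKGA, after which L-glutamine (1 mM solution) and a detection mix of glutamate oxidase, HRP and Amplex Red were added. Initial and 30 min RT fluorescence reads were collected.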
KAT2A inh: blocks human GCN5L2 histone acetyltransferase. AID 504327. actives 0.21% (n = 390,000). Q92830. Potency, µM (doses to about 58.9 µM), for the others: at the highest dose activity change, negative = inhibition, actives largely listed as inhibitors. GCN5L2 HAT assay, ThioGlo1 CoA-SH fluorescence
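qHTS, 1536-well. 20nM enzyme, pH 7.5 HEPES/EDTA/Tween-20 buffer; 15 min compound preinc., RT. Start: 75uM H3(1-25), 70uM AcCoA, 50uM ThioGlo1. Read Ex340/Em540 at t=0 (autofluorescence flag) and t=20 min.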
Starred values were filed as active, the others as inactive; ? = inconclusive; · = not tested or not shown; ! = repeats disagree; [ ] = remark or other dose. The call rests on the fitted dose curve; in most records, active means well fitted curve in the direction sought with a large enough effect; inconclusive means small, poorly fitted or top-dose-only effect, or another doubt; inactive means no such curve, though single readings can be large; an effect the other way counts as inactive or inconclusive. Unless noted, on the % scale 0 is the no-effect control and ±100 the full control effect; potency means the concentration at half of the fitted maximal effect.

SMILES	VDR inhibitor	Sfp inh	TrxR1 substrate	rTrxR1 inhibitor	GLS inh	KAT2A inh
CC(C)N=c1scc(-c2ccco2)n1/N=C/c1ccc(O)c(O)c1	2%	?	-9%	-20%	?	?
COc1cc(/C=C2/SC(=O)NC2=O)ccc1OC(=O)c1ccco1	-4%	6%	-19%	-32%	16%	-1%
O=C(CSc1nnc(Cn2c(=O)sc3ccccc32)n1-c1ccccc1)N1CCCC1	-1%	16%	6%	42%	-9%	-1%
O=C(CCNc1cc(Cl)cc(Cl)c1)c1ccco1	-23%	-2%	2%	8.9µM*	13%	-11%
N#CC1=C(SCC(=O)c2ccccc2)NC2=C(C(=O)CCC2)C1c1ccco1 (configuration not stated)	-12%	32µM*	6%	?	26%	-8%
Clc1ccc2c(NCc3ccccc3)ccnc2c1	-6%	3%	5%	9%	2%	-1%
CCn1c(CSc2nnc(-c3cccnc3)n2-c2ccccc2C)nc2cc(C(=O)O)ccc21	·	?	·	·	·	0%
CCOC(=O)C1=C(c2ccccc2)NC(N)=NC1c1ccc(OCc2ccc(Cl)cc2)c(OC)c1 (configuration not stated)	-22%	32µM*	-5%	6%	11%	1%
COC(=O)CS(=O)(=O)c1cc([N+](=O)[O-])ccc1NC(=O)OC	5%	8%	-6%[57.1 µM]	23%[57.1 µM]	-7%	-9%
c1ccc2c(c1)ncn2Cc1nnc2sc(-c3ccncc3)nn12	-13%	16µM*	1%	4%	-14%	-3%
CCN(CC)CCOC(=O)C1(c2ccc(OC)c(OC)c2)CCCC1	9%	79µM*	1%	4%	6%	-9%
Cc1cc(NN)nc2ccc(Cl)cc12	11%	11µM*	3%	9%	11%	-5%
COc1ccc(C=CC(=O)c2ccc(OC)c(OC)c2)cc1O	·	·	·	·	23%	·
Cc1cc(SCNC(=O)c2ccccc2)ncn1	-9%	25µM*	7%	?	11%	-1%
COc1cc2c3c(c1)/C(=C1/SC(NC(C)=O)=NC1=O)C(=O)N3C(C)(C)C=C2C	?	35µM*	-9%	?	6%	-1%
CN1CCN(CC(O)COc2ccc(S(=O)(=O)N3CCOCC3)cc2)CC1 (configuration not stated)	-1%	·	0%	34%	7%	-3%
Cc1ccsc1C(=O)OCC(=O)NC1CCS(=O)(=O)C1 (configuration not stated)	-18%	9%	1%	13%	1%	1%
Cc1sc2nc(CSc3ccc([N+](=O)[O-])cc3)[nH]c(=O)c2c1C	·	50µM*	·	·	·	-14%
CN(C)c1cncc(C(=O)O)c1	4%	56µM*	18%	12%	20%	0%
CCCC(=O)NC1=C(Cl)C(=O)c2ccccc2C1=O	7.9µM*	·	1%[11.4 µM]	0.4µM*	?	·
CC1=C(/C=C/C(C)=C\C=C\C(C)=C\C(=O)O)C(C)(C)CCC1	56µM*!	13%	·	·	·	6%
CCOC(=O)c1c[nH]c2c(C)ccc(Cl)c2c1=O	79µM*	9%	4%[57.1 µM]	22%[57.1 µM]	?	-14%
CCn1c(CSc2nnc3ccccn23)nc2cc(C(=O)O)ccc21	?	8%	-2%	-36%	-12%	-1%
COc1ccc(-n2c(COc3cccc(C)c3)nnc2SCC(=O)O)cc1	2%	17%	1%	9%	7%	-2%
COc1ccc(NC(=O)c2cccc3c2C(=O)N(C2CCCCC2)C3)cc1	27%	-6%	6%	21%	3%	-4%
